LmPK inh = LmPK (Leishmania mexicana) enzyme inhibition; 0.37% of 290,000 active; Q27686; purified LmPK, Kinase-Glo ATP luminescence, 1 h; Potency, µM (series often up to 57.5 µM), hits mostly inhibitors; AID 1721
Target sequence (Q27686 whole entry, looked up): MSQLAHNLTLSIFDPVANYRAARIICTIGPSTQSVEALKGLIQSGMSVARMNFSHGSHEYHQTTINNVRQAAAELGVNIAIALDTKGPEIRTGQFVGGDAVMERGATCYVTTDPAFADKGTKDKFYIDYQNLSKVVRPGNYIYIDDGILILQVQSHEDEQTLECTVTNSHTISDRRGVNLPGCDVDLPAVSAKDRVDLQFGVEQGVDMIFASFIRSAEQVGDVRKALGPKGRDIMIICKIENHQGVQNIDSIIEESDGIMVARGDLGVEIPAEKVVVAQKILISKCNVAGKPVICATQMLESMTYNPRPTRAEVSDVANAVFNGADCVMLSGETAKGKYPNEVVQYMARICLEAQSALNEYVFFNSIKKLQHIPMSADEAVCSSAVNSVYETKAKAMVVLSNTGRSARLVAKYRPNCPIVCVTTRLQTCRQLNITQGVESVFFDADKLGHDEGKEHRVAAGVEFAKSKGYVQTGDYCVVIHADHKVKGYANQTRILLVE
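Screened at intermediate enzyme activity to detect both inhibitors and activators: LmPK at 0.1 nM, with a 0.5 nM enzyme column as activation reference. PEP 0.5 mM, ADP 0.1 mM; ATP detected by luminescence after 1 h.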
Giardia FBPA inh-1 = Giardia lamblia aldolase inhibition; A8B2U2; purified Giardia FBPA; Potency, µM (doses to about 59.6 µM), most hits filed as inhibitors; 0.71% of 290,000 active; AID 2451; further: nearly all actives have a fitted effect of over 55% in size
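Giardia FBPA (40 nM reagent) was preincubated 10 min at RT with compound (up to 57.5 uM final), then substrate plus GAPDH/TPI/NAD/arsenate coupling system with diaphorase/resazurin was added; resorufin fluorescence (525/598 nm) was read after 20 min.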
Shiga inhibitor = Shiga toxin inhibition. inhibition, % at 38.7 µM. 9.2% of 290,000 active. Vero cells, Shiga toxin protein synthesis inhibition reporter. AID 2315; in the data active means inhibition mostly above about 28%, no sharp cut-off; inactive means mostly below about 43%
TbPYK inhibitor = T. brucei pyruvate kinase inhibition. Q57TT1. TbPYK enzyme, Kinase-Glo Plus ATP luminescence, 45 min. Potency, µM (top dose mostly 76.8 µM), actives largely listed as inhibitors. 0.12% of 410,000 active; further: nearly all actives have a fitted effect of over 50% in size
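T. brucei PYK with substrate was exposed to pin-transferred compounds across a concentration series, then started with 130 uM ADP (final). After 45 min at room temperature, Kinase-Glo Plus luminescence was read, normalized and curve-fitted.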
Cycloheximide cs = counter-screen for Shiga toxin inhibitors: cycloheximide protein synthesis inhibition; 12% of 300,000 active; cell reporter, cycloheximide protein synthesis inhibition counterscreen; max response, %; in the data active means max response mostly above about 13%, no sharp cut-off; inactive means mostly below about 14%; further: read at 38.3 µM for the half of the compounds with a filed dose
RE007 growth inh = less growth of the S. pombe RE007 Vpr strain. S. pombe RE007 Vpr strain, BacTiter-Glo ATP luminescence, 24 h. 0.21% of 360,000 active. Potency, µM (highest dose often 92.2 µM), usual class: inhibitors; active means well fitted falling curve with a large enough effect; inconclusive means small, poorly fitted or top-dose-only effect; inactive means no such curve, though single readings can be large or run the other way; further: nearly all actives have a fitted effect of over 50% in size
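Fission yeast RE007 carrying one integrated HIV-1 vpr copy, seeded at OD 0.01 in PMG+AL medium with 23 nL pinned compound. Grown 24 h at 30 degrees; viability read by BacTiter-Glo luminescence after 5 min.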
Giardia growth = blocks growth of Giardia lamblia trophozoites | shares compounds with Giardia FBPA inh-1 | Giardia lamblia trophozoite growth inhibition | Potency, µM (series often up to 57.5 µM), most hits filed as inhibitors | 5% of 1,500 active | AID 2785;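 further: trophozoites exposed to compound for 48 h at 37 °C; nearly all actives have a fitted effect of over 70% in size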
Mammalian tox = toxic to mammalian cells in Giardia aldolase counter-screen | mammalian cell viability counter-screen, qHTS | 4% of 1,500 active | AID 2786 | shares compounds with Giardia FBPA inh-1 | Potency, µM (series often up to 57.5 µM), usual class: inhibitors;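 further: Chinese hamster ovary cells used as mammalian cytotoxicity surrogate; viability measured as cellular ATP by luminescence; compound exposure lasted 48 h before reading; nearly all actives have a fitted effect of over 60% in size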
Giardia FBPA inh-2 = confirmation of Giardia fructose-bisphosphate aldolase inhibitors; shares compounds with Giardia FBPA inh-1; purified Giardia aldolase enzyme activity, qHTS; Potency, µM (top dose mostly 57.5 µM), actives largely listed as inhibitors; 5% of 1,500 active; further: nearly all actives have a fitted effect of over 45% in size
Rabbit aldolase = selectivity test for Giardia aldolase inhibitors: rabbit aldolase; shares compounds with Giardia FBPA inh-1; Rabbit muscle FBPA enzyme inhibition, selectivity counter-screen; Potency, µM (doses to about 57.5 µM), most hits filed as inhibitors; 4% of 1,500 active; AID 2794; further: nearly all actives have a fitted effect of over 60% in size
GAPDH coupling = GAPDH inhibition flagged for Giardia aldolase hits. shares compounds with Giardia FBPA inh-1. GAPDH coupling enzyme counterscreen, biochemical, qHTS. Potency, µM (doses to about 57.5 µM), most hits filed as inhibitors. 6% of 1,500 active; further: nearly all actives have a fitted effect of over 55% in size
Hits are given with their value; - = inactive; ? = inconclusive; . = no result given; [ ] = remark or other dose. This excerpt belongs to a sample that is enriched for hits. Unless noted, the call rests on the fitted dose curve; in most records, active means well fitted curve in the direction sought with a large enough effect; inconclusive means small, poorly fitted or top-dose-only effect, or another doubt; inactive means no such curve, though single readings can be large; an effect the other way counts as inactive or inconclusive.

SMILES	LmPK inh	Giardia FBPA inh-1	Shiga inhibitor	TbPYK inhibitor	Cycloheximide cs	RE007 growth inh	Giardia growth	Mammalian tox	Giardia FBPA inh-2	Rabbit aldolase	GAPDH coupling
COC(=O)c1c(NC(=O)Cc2ccccc2)sc2c1CCN(C(C)C)C2	-	11µM	-	-	-	-	-	-	-	-	-
CCC1CCCCN1CCCNC(=O)c1ccc2c(c1)N(Cc1ccc(Cl)cc1)C(=O)c1ccccc1S2(=O)=O (stereo not given)	.	.	.	-	.	.	.	.	.	.	.
Cc1ccc(CNC(=O)c2ccc(CS(=O)(=O)Cc3ccc(F)cc3)o2)cc1	.	.	.	-	.	.	.	.	.	.	.
COc1ccc(NC(=S)N(CCCN2CCC(C)CC2)Cc2cccs2)cc1Cl	-	16µM	-	?	-	-	-[10.4 µM]	-	-	-	-
O=C1NCCCN1Cc1ccc(F)cc1	-	-	-	-	-	-	.	.	.	.	.
Cc1ccc(NC(=O)CN2CCC(NC(=O)c3ccccc3F)CC2)cc1C	-	18µM	-	-	-	-	?	-	-	-	-
CCN(CC)c1ccc(S(=O)(=O)N2CCOCC2)cc1NC(=O)CN1CCN(Cc2ccccc2)CC1	-	20µM	-	-	-	-	-	-	-	-	-
CCN(CC)S(=O)(=O)c1ccc(C)c(NC(=O)CN2CCN(Cc3ccccc3)CC2)c1	-	20µM	-	-	-	-	-[10.4 µM]	-	-	-	-
CCNc1ncc2ncc(=O)n(Cc3ccc(F)cc3)c2n1	.	-	.	.	.	.	.	.	.	.	.
COc1ccc(CCNc2nc(SCc3ccc(F)cc3)nc3ccccc23)cc1OC	.	.	.	-	.	.	.	.	.	.	.
CCC1CCCCC1	.	-	-	.	-	.	.	.	.	.	.
CCn1c(=O)cc(OCC(=O)N2CCN(c3ccccc3OC)CC2)c2ccccc21	.	.	.	-	.	.	.	.	.	.	.
CC1=CC(=O)c2ccccc2C1=O	-	?	-	-	-	-[18.4 µM]	-	-	?	?	?
O=C(Nc1ccccc1C(=O)O)/C(=C/c1ccc([N+](=O)[O-])cc1)NC(=O)c1ccc(Br)o1	-	18µM	-	-	-	-	-	-	-	-	-
COc1ccc(C2c3c(n(C)c4ccccc34)C(=O)N2CC(=O)Nc2ccccc2F)cc1 (stereo not given)	.	.	.	-[15.4 µM]	.	.	.	.	.	.	.
O=C(CNCc1ccccc1)Nc1cccc(Cl)c1Cl	-	16µM	-	-	-	-	-	-	-	-	-
Cc1ccnc2nc(C(=O)Nc3nc(-c4ccccn4)cs3)nn12	-	16µM	-	-	-	-	?	-	-	-	-
Oc1ccccc1N=Cc1c(O)ccc2ccccc12	-	?	39	-	11	-	-	-	0.33µM	?	-
CCCCCCNC(=O)N[C@H](Cc1ccc(O)cc1)C(=O)NCCC[C@H]1CN2C(=NC[C@H]2CCC)N1CC1CCC1	-	16µM	-	.	-	.	-	-	-	-	-
Nc1ccccc1SCc1c(Cl)cccc1Cl	-	-	-	-	-	-	.	.	.	.	.
COc1ccc(NC(=O)CCc2nnc3n(CC(C)C)c(=O)c4ccccc4n23)cc1	.	.	.	-	.	.	.	.	.	.	.
COc1cc(NC(=S)NCCCN2CCOCC2)c(OC)cc1Cl	-	-	-	-	-	-	.	.	.	.	.
CN1CCN(Cc2c(F)cccc2Cl)CC1	-	25µM	-	-	-	-	-	-	-	-	?
Cn1c(=O)c2ccccc2n2c(=S)[nH]nc12	-	16µM	-	-	-	-	-	-	-	-	-
COc1ccccc1OCC#CCNC1CCCCC1C (stereo not given)	-	1.6µM	-	-	-	-	-	-	-	-	-
SMILES	LmPK inh	Giardia FBPA inh-1	Shiga inhibitor	TbPYK inhibitor	Cycloheximide cs	RE007 growth inh	Giardia growth	Mammalian tox	Giardia FBPA inh-2	Rabbit aldolase	GAPDH coupling
O=c1c2ccccc2n2c(=S)[nH]nc2n1-c1ccccc1	-	7.1µM	-	?	-	-	-	-	-	-	-
CC(C(Sc1ccccc1N)c1ccccc1)[N+](=O)[O-] (stereo not given)	-	20µM	61	25µM	32	-	?	32µM	-	-	-
Cc1cccc(Cc2cnc(N3C(=N)SC(C)C3=O)s2)c1 (stereo not given)	-	13µM	-	-	-	?	13µM	-	-	-	-
Cn1c(NN=O)nc2ccccc21	-	7.9µM	49	-	28	-	-	16µM	-	-	-
COc1ccc(NC(=O)CSc2nc(-c3ccc(OC)cc3)[nH]c2-c2ccc(OC)cc2)cc1	.	.	.	-	.	.	.	.	.	.	.
COc1ccc(CCNC(=O)CSc2nnc(-c3ccco3)c(-c3ccco3)n2)cc1OC	-	13µM	-	.	-	.	-	-	-	-	-
O=C(O)Cn1c2c(c3ccccc31)CSc1ccc(Cl)cc1-2	-	7.1µM	-	-	-	-	-[10.4 µM]	-	-	-	-
CCCCNC(=O)CCCn1c(=O)c2ccccc2n(Cc2cccc(Cl)c2)c1=O	.	.	.	-	.	.	.	.	.	.	.
CCCc1nn2c(=O)cc(COC(=O)c3cccc(NC(=O)COc4ccccc4C)c3)nc2s1	.	.	.	-	.	.	.	.	.	.	.
CC1(C)CC(=O)C(N=Nc2ccc(Cl)cc2)=C(O)C1	-	-	-	-	-	-	.	.	.	.	.
COc1ccc2nc(N=Nc3ccc(O)c4ccccc34)sc2c1	-	-	-	-	-	-	.	.	.	.	.
CC(=O)Nc1sc2c(c1C(N)=O)CCN(Cc1ccccc1)C2	-	-	-	-	-	-	.	.	.	.	.
CN(C)CCCCOc1ccccc1F	-	20µM	-	-	-	-	?	-	-	-	-
CC(C)c1ccc(NC(=O)NCc2ccc(F)cc2)cc1	-	-	-	-	-	-	.	.	.	.	.
CCC(C)N1C(=O)/C(=C/c2ccc3c(c2)CCN3CCCCl)C(=O)NC1=S (stereo not given)	-	11µM	-	?	-	-	-[10.4 µM]	-	?	-	-
C#CCNC(=O)C1=C[C@H](c2ccc3c(c2)OCO3)C[C@H](OCCCCO)O1	.	.	.	-	.	-	.	.	.	.	.
COCCNC(=O)CNC(c1ccccc1)c1ccccc1	-	20µM	-	.	-	.	-	-	-	-	-
Nc1nc(=S)c2ncn([C@H]3O[C@@H](CO)[C@@H](O)[C@@H]3O)c2[nH]1	.	5.6µM	.	.	.	.	-	5µM	-	-	-

High-throughput results as filed in PubChem BioAssay.
